Assay results from the supplement of paper PMC4466140.

Biological target: SpBzz1-D2
Test: SPOT peptide array binding signal intensity (averaged, normalized) (arbitrary units (background-subtracted, floor 0; scale differs between SH3 domains)); higher = stronger binding of the SH3 domain to the peptide
Method in brief: (§1)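 To measure binding, SH3 domains from four yeast species were fused to GST, expressed in E. coli BL21(DE3) and purified on glutathione Sepharose. Each domain was incubated at 10 μg/ml overnight at 4°C on cellulose membranes with synthetic 15-mer peptides whose cysteines were replaced by serines. Anti-GST antibody, an HRP anti-mouse secondary and luminol were used for detection, and images were quantified with Genespotter. Reported binding signal is normalized, background-subtracted spot intensity averaged over replicates, in arbitrary units that differ between domains.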

Binder | SPOT peptide array binding signal intensity
PHNPSPFFPPPDFND | 1
TEVPIPRRPPPPQAA | 0.25

Biological target: SpCyk3
Test: as above
Method in brief: as §1

Binder | SPOT peptide array binding signal intensity
PHNPSPFFPPPDFND | ≤ 0
TEVPIPRRPPPPQAA | ≤ 0

Biological target: SpHof1
Test: as above
Method in brief: as §1

Binder | SPOT peptide array binding signal intensity
PHNPSPFFPPPDFND | ≤ 0
TEVPIPRRPPPPQAA | ≤ 0

Biological target: SpHof1-2
Test: as above
Method in brief: as §1

Binder | SPOT peptide array binding signal intensity
PHNPSPFFPPPDFND | ≤ 0
TEVPIPRRPPPPQAA | ≤ 0

Biological target: SpHof1-3
Test: as above
Method in brief: as §1

Binder | SPOT peptide array binding signal intensity
PHNPSPFFPPPDFND | ≤ 0
TEVPIPRRPPPPQAA | ≤ 0

Biological target: SpHse1
Test: as above
Method in brief: as §1

Binder | SPOT peptide array binding signal intensity
PHNPSPFFPPPDFND | 69.8
TEVPIPRRPPPPQAA | 8

Biological target: SpLsb1
Test: as above
Method in brief: as §1

Binder | SPOT peptide array binding signal intensity
PHNPSPFFPPPDFND | 18
TEVPIPRRPPPPQAA | 1

Biological target: SpLsb4
Test: as above
Method in brief: as §1

Binder | SPOT peptide array binding signal intensity
PHNPSPFFPPPDFND | ≤ 0
TEVPIPRRPPPPQAA | 90.5

Biological target: SpMyo1
Test: as above
Method in brief: as §1

Binder | SPOT peptide array binding signal intensity
PHNPSPFFPPPDFND | 118
TEVPIPRRPPPPQAA | 1920

Biological target: SpNbp2
Test: as above
Method in brief: as §1

Binder | SPOT peptide array binding signal intensity
PHNPSPFFPPPDFND | 3
TEVPIPRRPPPPQAA | 1

Biological target: SpPex13
Test: as above
Method in brief: as §1

Binder | SPOT peptide array binding signal intensity
PHNPSPFFPPPDFND | ≤ 0
TEVPIPRRPPPPQAA | ≤ 0

Biological target: SpRvs167
Test: as above
Method in brief: as §1

Binder | SPOT peptide array binding signal intensity
PHNPSPFFPPPDFND | 3.33
TEVPIPRRPPPPQAA | ≤ 0

Biological target: SpSla1-D1-D2
Test: as above
Method in brief: as §1

Binder | SPOT peptide array binding signal intensity
PHNPSPFFPPPDFND | ≤ 0
TEVPIPRRPPPPQAA | ≤ 0

Biological target: SpSla1-D3
Test: as above
Method in brief: as §1

Binder | SPOT peptide array binding signal intensity
PHNPSPFFPPPDFND | ≤ 0
TEVPIPRRPPPPQAA | 1

Biological target: AgAbp1
Test: as above
Method in brief: as §1

Binder | SPOT peptide array binding signal intensity
TEVPIPRRPPPPQAA | ≤ 0

Biological target: AgBbc1
Test: as above
Method in brief: as §1

Binder | SPOT peptide array binding signal intensity
TEVPIPRRPPPPQAA | 130

Biological target: AgBem1-D1
Test: as above
Method in brief: as §1

Binder | SPOT peptide array binding signal intensity
TEVPIPRRPPPPQAA | ≤ 0

Biological target: AgBzz1-D1
Test: as above
Method in brief: as §1

Binder | SPOT peptide array binding signal intensity
TEVPIPRRPPPPQAA | 8

Biological target: AgBzz1-D2
Test: as above
Method in brief: as §1

Binder | SPOT peptide array binding signal intensity
TEVPIPRRPPPPQAA | 7.5

Biological target: AgCyk3
Test: as above
Method in brief: as §1

Binder | SPOT peptide array binding signal intensity
TEVPIPRRPPPPQAA | ≤ 0

Biological target: AgFus1
Test: as above
Method in brief: as §1

Binder | SPOT peptide array binding signal intensity
TEVPIPRRPPPPQAA | ≤ 0

Biological target: AgHof1
Test: as above
Method in brief: as §1

Binder | SPOT peptide array binding signal intensity
TEVPIPRRPPPPQAA | ≤ 0

Biological target: AgHse1
Test: as above
Method in brief: as §1

Binder | SPOT peptide array binding signal intensity
TEVPIPRRPPPPQAA | ≤ 0

Biological target: AgLsb1
Test: as above
Method in brief: as §1

Binder | SPOT peptide array binding signal intensity
TEVPIPRRPPPPQAA | ≤ 0

Biological target: AgLsb4
Test: as above
Method in brief: as §1

Binder | SPOT peptide array binding signal intensity
TEVPIPRRPPPPQAA | 23.5

Biological target: AgMyo5
Test: as above
Method in brief: as §1

Binder | SPOT peptide array binding signal intensity
TEVPIPRRPPPPQAA | 938

Biological target: AgNbp2
Test: as above
Method in brief: as §1

Binder | SPOT peptide array binding signal intensity
TEVPIPRRPPPPQAA | ≤ 0

Biological target: AgRvs167
Test: as above
Method in brief: as §1

Binder | SPOT peptide array binding signal intensity
TEVPIPRRPPPPQAA | 2.33

Biological target: AgSho1
Test: as above
Method in brief: as §1

Binder | SPOT peptide array binding signal intensity
TEVPIPRRPPPPQAA | ≤ 0

Biological target: AgSla1-D1-D2
Test: as above
Method in brief: as §1

Binder | SPOT peptide array binding signal intensity
TEVPIPRRPPPPQAA | ≤ 0

Biological target: AgSla1-D3
Test: as above
Method in brief: as §1

Binder | SPOT peptide array binding signal intensity
TEVPIPRRPPPPQAA | 1

Biological target: CaAbp1-D1
Test: as above
Method in brief: as §1

Binder | SPOT peptide array binding signal intensity
TEVPIPRRPPPPQAA | ≤ 0

Biological target: CaAbp1-D2
Test: as above
Method in brief: as §1

Binder | SPOT peptide array binding signal intensity
TEVPIPRRPPPPQAA | ≤ 0

Biological target: CaBbc1
Test: as above
Method in brief: as §1

Binder | SPOT peptide array binding signal intensity
TEVPIPRRPPPPQAA | 768

Biological target: CaBem1-D1
Test: as above
Method in brief: as §1

Binder | SPOT peptide array binding signal intensity
TEVPIPRRPPPPQAA | ≤ 0

Biological target: CaBzz1-D1
Test: as above
Method in brief: as §1

Binder | SPOT peptide array binding signal intensity
TEVPIPRRPPPPQAA | 32

Biological target: CaBzz1-D2
Test: as above
Method in brief: as §1

Binder | SPOT peptide array binding signal intensity
TEVPIPRRPPPPQAA | ≤ 0

Biological target: CaCyk3
Test: as above
Method in brief: as §1

Binder | SPOT peptide array binding signal intensity
TEVPIPRRPPPPQAA | 20

Biological target: CaFus1
Test: as above
Method in brief: as §1

Binder | SPOT peptide array binding signal intensity
TEVPIPRRPPPPQAA | ≤ 0

Biological target: CaHof1
Test: as above
Method in brief: as §1

Binder | SPOT peptide array binding signal intensity
TEVPIPRRPPPPQAA | 1

Biological target: CaHse1
Test: as above
Method in brief: as §1

Binder | SPOT peptide array binding signal intensity
TEVPIPRRPPPPQAA | ≤ 0

Biological target: CaLsb1
Test: as above
Method in brief: as §1

Binder | SPOT peptide array binding signal intensity
TEVPIPRRPPPPQAA | 0.5

Biological target: CaLsb4
Test: as above
Method in brief: as §1

Binder | SPOT peptide array binding signal intensity
TEVPIPRRPPPPQAA | 210

Biological target: CaMyo5
Test: as above
Method in brief: as §1

Binder | SPOT peptide array binding signal intensity
TEVPIPRRPPPPQAA | 1

Biological target: CaNbp2
Test: as above
Method in brief: as §1

Binder | SPOT peptide array binding signal intensity
TEVPIPRRPPPPQAA | 204

Biological target: CaRvs167
Test: as above
Method in brief: as §1

Binder | SPOT peptide array binding signal intensity
TEVPIPRRPPPPQAA | ≤ 0

Biological target: CaRvs167-3
Test: as above
Method in brief: as §1

Binder | SPOT peptide array binding signal intensity
TEVPIPRRPPPPQAA | 2.75

Biological target: CaSho1
Test: as above
Method in brief: as §1

Binder | SPOT peptide array binding signal intensity
TEVPIPRRPPPPQAA | ≤ 0

Biological target: CaSla1-D1-D2
Test: as above
Method in brief: as §1

Binder | SPOT peptide array binding signal intensity
TEVPIPRRPPPPQAA | ≤ 0

Biological target: CaSla1-D3
Test: as above
Method in brief: as §1

Binder | SPOT peptide array binding signal intensity
TEVPIPRRPPPPQAA | 0.5

Biological target: ScAbp1
Test: as above
Method in brief: as §1

Binder | SPOT peptide array binding signal intensity
TEVPIPRRPPPPQAA | ≤ 0

Biological target: ScBbc1
Test: as above
Method in brief: as §1

Binder | SPOT peptide array binding signal intensity
TEVPIPRRPPPPQAA | ≤ 0

Biological target: ScBem1-D1
Test: as above
Method in brief: as §1

Binder | SPOT peptide array binding signal intensity
TEVPIPRRPPPPQAA | ≤ 0

Biological target: ScBzz1-D1
Test: as above
Method in brief: as §1

Binder | SPOT peptide array binding signal intensity
TEVPIPRRPPPPQAA | 14

Biological target: ScBzz1-D2
Test: as above
Method in brief: as §1

Binder | SPOT peptide array binding signal intensity
TEVPIPRRPPPPQAA | 12

Biological target: ScCyk3
Test: as above
Method in brief: as §1

Binder | SPOT peptide array binding signal intensity
TEVPIPRRPPPPQAA | ≤ 0

Biological target: ScFus1
Test: as above
Method in brief: as §1

Binder | SPOT peptide array binding signal intensity
TEVPIPRRPPPPQAA | 1

Biological target: ScHof1
Test: as above
Method in brief: as §1

Binder | SPOT peptide array binding signal intensity
TEVPIPRRPPPPQAA | ≤ 0

Biological target: ScHse1
Test: as above
Method in brief: as §1

Binder | SPOT peptide array binding signal intensity
TEVPIPRRPPPPQAA | ≤ 0

Biological target: ScLsb1
Test: as above
Method in brief: as §1

Binder | SPOT peptide array binding signal intensity
TEVPIPRRPPPPQAA | 5

Biological target: ScLsb2
Test: as above
Method in brief: as §1

Binder | SPOT peptide array binding signal intensity
TEVPIPRRPPPPQAA | ≤ 0

Biological target: ScLsb3
Test: as above
Method in brief: as §1

Binder | SPOT peptide array binding signal intensity
TEVPIPRRPPPPQAA | 118

Biological target: ScLsb4
Test: as above
Method in brief: as §1

Binder | SPOT peptide array binding signal intensity
TEVPIPRRPPPPQAA | 2

Biological target: ScMyo3
Test: as above
Method in brief: as §1

Binder | SPOT peptide array binding signal intensity
TEVPIPRRPPPPQAA | 1370

Biological target: ScMyo5
Test: as above
Method in brief: as §1

Binder | SPOT peptide array binding signal intensity
TEVPIPRRPPPPQAA | 569

Biological target: ScNbp2
Test: as above
Method in brief: as §1

Binder | SPOT peptide array binding signal intensity
TEVPIPRRPPPPQAA | 12

Biological target: ScPex13
Test: as above
Method in brief: as §1

Binder | SPOT peptide array binding signal intensity
TEVPIPRRPPPPQAA | ≤ 0

Biological target: ScRvs167
Test: as above
Method in brief: as §1

Binder | SPOT peptide array binding signal intensity
TEVPIPRRPPPPQAA | 1.83

Biological target: ScSho1
Test: as above
Method in brief: as §1

Binder | SPOT peptide array binding signal intensity
TEVPIPRRPPPPQAA | ≤ 0

Biological target: ScSla1-D1-D2
Test: as above
Method in brief: as §1

Binder | SPOT peptide array binding signal intensity
TEVPIPRRPPPPQAA | ≤ 0

Biological target: ScSla1-D3
Test: as above
Method in brief: as §1

Binder | SPOT peptide array binding signal intensity
TEVPIPRRPPPPQAA | ≤ 0

Biological target: SpAbp1-D1
Test: as above
Method in brief: as §1

Binder | SPOT peptide array binding signal intensity
TEVPIPRRPPPPQAA | ≤ 0

Biological target: SpBbc1
Test: as above
Method in brief: as §1

Binder | SPOT peptide array binding signal intensity
TEVPIPRRPPPPQAA | 1.25

Biological target: SpBzz1-D1
Test: as above
Method in brief: as §1

Binder | SPOT peptide array binding signal intensity
TEVPIPRRPPPPQAA | 37
